Assay outcomes (PubChem BioAssay)
DUSP3 inh: VHR1 phosphatase inhibitors, primary screen, biochemical, colorimetric, HTS. Dual specificity protein phosphatase 3 (Homo sapiens), P51452. recombinant VHR phosphatase, colorimetric substrate read-out. inhibition, % at 20 µM. actives 0.7% (n = 50,000). AID 1992, 2009; in the data active = inhibition above about 60%
Target sequence (P51452 whole entry, looked up): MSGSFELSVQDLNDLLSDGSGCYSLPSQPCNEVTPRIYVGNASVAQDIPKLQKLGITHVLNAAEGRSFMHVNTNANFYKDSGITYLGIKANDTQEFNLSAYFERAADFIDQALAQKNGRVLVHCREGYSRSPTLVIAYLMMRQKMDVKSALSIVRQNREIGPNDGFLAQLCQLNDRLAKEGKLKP
* marks the source's active call; other numbers are inactive results. The full list was thinned out, with hits kept by preference.

SMILES | DUSP3 inh
CCOC(=O)C1NN=C(C(=O)c2ccc(OC)cc2)C1c1ccccc1Cl (configuration not stated) | 0.3
Cc1sc(NC(=O)CCCOc2ccc(Cl)cc2Cl)c(C#N)c1C | -15.9
CCOc1ccccc1NC(=O)c1c(N)sc2c1CCCCC2 | 74.7*
Nc1cccc(-c2cc(C(=O)O)c3ccccc3n2)c1 | 0.2
O=C1C(=O)c2ccccc2C(Cl)=C1Cl | -6.6
O=C(Nc1ccc(N2CCOCC2)cc1)c1ccc(-c2ccccc2)cc1 | -18.4
COc1ccc(N2Cc3ccc(C(=O)NN)cc3C2)cc1 | 93.9*
O=C(NNC(=O)c1ccc(Cl)c([N+](=O)[O-])c1)c1ccccc1 | -23.9
COc1ccc(CCNC(=O)C(=O)Nc2ccc(C)cc2)cc1 | -4.7
Cn1c(-c2ccc(-c3nc4cnccc4n3C)cc2)nc2cnccc21 | 71.0*
Cc1ccc(C(C)C)c(OCCOc2ccc(/C=N/n3cnnc3)cc2)c1 | -17.4
COc1cc(/C=C(/C#N)c2nc3ccc(C)cc3[nH]2)c(Br)cc1O | 39.6
CCN(CC)c1ccc(N=Cc2ccc3ccccc3c2)cc1 | 9.7
COc1ccccc1/C=C1/SC(=S)N(CCC(=O)Nc2ccccc2)C1=O | -7.5
CCOc1ccccc1NC(=O)c1c(NC(=O)Cc2ccccc2)sc2c1CCCCC2 | -22.9
O=C1CC(=O)N(c2ccccc2)C(=S)N1 | 3.9
Cc1[nH]c2ccccc2c1/C=C/c1nc2ccccc2c(=O)n1-c1ccc([N+](=O)[O-])cc1 | 8.3
CCOc1cc(/C=C2/N=C(c3ccc(NC(C)=O)cc3)OC2=O)ccc1OCc1ccccc1 | 86.0*
O=C(N/N=C/c1cc(Br)ccc1OC(=O)c1ccco1)c1cccnc1 | 8.4
CC(C)C1S/C(=N/N=C/c2ccc(O)cc2)NC1=O (configuration not stated) | 93.0*
COc1cc(NC(=O)c2cccnc2)ccc1NC(=O)c1ccco1 | 3.5
CC12C=CC(C)(O1)C1C(=O)N(c3ccc(Br)cc3)C(=O)C12 (configuration not stated) | 8.9
Brc1ccc(OCCOc2cccc(/C=N/n3cnnc3)c2)cc1 | 7.2
CC1CCCC(N2CCN(Cc3cccnc3)CC2)C1 (configuration not stated) | -1.7
Cc1cccc(NC(=O)C2C(c3ccccc3)C2(Cl)Cl)c1C (configuration not stated) | -10.9
SMILES | DUSP3 inh
COc1ccc(C2CC(=O)C3=C(C2)Nc2ccccc2NC3c2cc([N+](=O)[O-])ccc2Cl)cc1OC (configuration not stated) | -1.6
O=C1NC(=S)N(c2ccc(Cl)cc2)C(=O)/C1=C/c1ccc(-c2ccc(C(=O)O)cc2)o1 | 18.6
COc1cccc2c1NC(c1ccccc1Cl)C1CC=CC21 (configuration not stated) | -2.7
Cc1ccc2c(c1)NC(c1ccc(F)cc1)C1=C(CC(c3ccccc3)CC1=O)N2 (configuration not stated) | -27.8
O=C(Cn1cc(/C=C2\SC(=O)NC2=O)c2ccccc21)Nc1ccccc1 | 4.1
COc1ccc(CC2S/C(=N\N=C\c3ccc(C(C)C)cc3)NC2=O)cc1 (configuration not stated) | -7.6
CCOC(=O)C1CCC(=O)C=C1N1CCOCC1 (configuration not stated) | -4.6
O=C(Nc1ccc(NC(=O)c2ccc(-c3ccc(Cl)cc3Cl)o2)cc1)c1ccccc1 | -12.8
Cc1c(Cl)cccc1N=C1NC(=O)/C(=C/c2ccc(-c3ccccc3C(=O)O)o2)S1 | 86.4*
CCOC(=O)c1c(-c2ccc(OC)c(OC)c2)csc1N | 98.5*
Cc1ccc(C2=C/C(=C\c3cc([N+](=O)[O-])ccc3Cl)C(=O)O2)cc1 | 6.8
CC1=C(C(=O)OCCCc2ccccc2)C(c2c(F)cccc2Cl)CC(=O)N1 (configuration not stated) | 8.0
COc1cccc(N2C(=O)CC(N3CCCCC3)C2=O)c1 (configuration not stated) | 101.2*
COC(=O)c1ccc2c(c1)C1C=CCC1C(c1cccc3ccccc13)N2 (configuration not stated) | 47.1
CC(C)(C)c1ccc(S(=O)(=O)N/N=C/c2ccc3c(c2)OCO3)cc1 | 110.8*
Cc1ccc(/C=C2/SC(=S)N(CCC(=O)O)C2=O)o1 | 13.1
O=S(=O)(NCCCNS(=O)(=O)c1ccc(Cl)cc1)c1ccc(Cl)cc1 | -12.7
COc1ccc2c(c1)N(C(=O)CN1C(=O)c3ccccc3C1=O)C(C)(C)c1ssc(=S)c1-2 | -13.9
O=C1NC(=S)NC(=O)C1=Cc1ccc(-c2ccc(C(=O)O)cc2)o1 | 88.8*
CCC(=O)N1c2ccccc2NC2=C(C(=O)CC(c3ccccc3)C2)C1c1ccc([N+](=O)[O-])cc1 (configuration not stated) | 9.6
COc1cc2c(cc1NS(=O)(=O)c1ccc3ccccc3c1)oc1ccccc12 | 25.7
c1ccc(NC2=Nc3cccc4cccc2c34)cc1 | -9.2
CCCOC(=O)c1ccc(NC(=O)c2cccc(OCc3ccccc3)c2)cc1 | -10.2
COc1ccc(N2C(=O)NC(=O)/C(=C/c3ccc(I)o3)C2=O)cc1 | 106.7*
O=C1NN(c2ccccc2)C(=O)/C1=C/c1ccc(-c2cccc([N+](=O)[O-])c2)o1 | -0.9
SMILES | DUSP3 inh
Cc1nnc2c3c4c(sc3nc(-c3ccccc3)n12)COC(C)(C)C4 | -26.1
CC1=C(C(=O)OCc2ccccc2)C(c2ccccc2[N+](=O)[O-])CC(=O)N1 (configuration not stated) | 96.8*
CC1=C(C(=O)OCc2ccccc2)C(c2ccc([N+](=O)[O-])cc2)CC(=O)N1 (configuration not stated) | -9.0
COc1ccc(/C=N/S(=O)(=O)c2cccs2)cc1OC | -11.2
Cc1cccc(NC(=O)C2C3C=CC(C4CC34)C2C(=O)O)c1C (configuration not stated) | 100.3*
N#Cc1c(-c2ccccc2)cc(-c2ccccc2Cl)c(C#N)c1N | 7.4
CCN(CC)CCCN1C(=O)C(C)SC1c1ccccc1[N+](=O)[O-] (configuration not stated) | -26.6
CCC(=O)N1c2ccccc2NC2=C(C(=O)CC(c3ccccc3)C2)C1c1ccc(OC)cc1 (configuration not stated) | 102.6*
Cc1ccc(-n2cc(C=C3C(=O)NC(=O)NC3=O)cn2)cc1C | 104.9*
CCCCN1C(=O)/C(=C/C=C/c2ccccc2)SC1=S | 9.1
Cc1ccccc1OCC(=O)N/N=C/c1ccc[nH]1 | -17.4
COc1ccc(C2CC(=O)C3=C(C2)Nc2ccccc2N(C(C)=O)C3c2ccc(OC)c(OC)c2)cc1 (configuration not stated) | -0.4
O=C(Nc1ccc(I)cc1Cl)c1cccc(OCc2ccccc2)c1 | 1.8
CC1CC(Nc2ccccc2)c2ccccc2N1C(=O)/C=C/c1ccco1 (configuration not stated) | 6.5
